# The whole screen tested about 290,000 compounds, of which about 3,000 (1%) were called active. Cut-off read from the data, not from the text of the source: active = inhibition mostly above about 36% (no sharp cut-off); inactive = mostly below about 34%. The entries come from a sample that favours actives as a whole.
# Experiment: NOD1 signaling inhibitors, primary screen, cell-based, luminescence, uHTS (AID 1578);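 note: HEK-293T reporter cells stimulated with the NOD1 agonist gamma-tri-DAP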
# Details: NOD1-driven NF-kB luciferase reporter cells, at 4 µM, active compounds read high
row,Structure (SMILES),inhibition
1,O=C(COc1ccc(Cl)cc1Cl)NNC(=S)NC(=O)c1ccco1,-10.8% (inactive)
2,O=C(Nc1ccnn1C1CCN(C2CCCCC2)CC1)c1ccccc1,-6.5% (inactive)
3,COc1ccc(Nc2nc3ccccc3nc2NS(=O)(=O)c2cccs2)c(OC)c1,18% (inactive)
4,CC(=O)Nc1cc(ON=C(C)C)cc([N+](=O)[O-])c1,-34.9% (inactive)
5,CSc1ccc(/C=N/Nc2ccc(Cl)c(C(=O)O)c2)cc1,-22.8% (inactive)
6,O=S(=O)(Nc1cc(Sc2ncn[nH]2)c(O)c2ccccc12)c1ccccc1,-1.5% (inactive)
7,COc1ccc(-c2csc(/C(C#N)=C\c3ccc(O)c([N+](=O)[O-])c3)n2)cc1OC,78.3% (active)
8,O=C(CSc1n[nH]c(-c2ccccc2)n1)Nc1ccc(F)cc1F,-6.2% (inactive)
9,COC(=O)c1sccc1NC(=O)/C=C/C(=O)O,-34.3% (inactive)
10,Cc1ccc(Nc2c(-c3ccc(C)o3)nc3cnccn23)cc1,-9.7% (inactive)
11,Cc1c(NC(=S)NC(=O)CC(C)C)c(=O)n(-c2ccccc2)n1C,-31.4% (inactive)
12,CCN(CC)S(=O)(=O)c1ccc(S(=O)(=O)N2CCN(C(=O)c3ccco3)CC2)cc1,-3.5% (inactive)
13,CN(C)C(=O)CSc1cccc2cccnc12,85.5% (inactive)
14,O=C(CC(C(=O)O)c1ccc(Cl)cc1)c1ccccc1 (centres undefined),-13% (inactive)
15,Cc1cc(Nc2ccccc2)nc(NCc2ccccc2)n1,52.7% (inactive)
16,COc1ccccc1NC(=O)C(=O)N/N=C/c1ccc([N+](=O)[O-])s1,74.8% (active)
17,NS(=O)(=O)c1cccc(NC(=O)COC(=O)CCSc2ccccc2)c1,-26.8% (inactive)
18,Cc1nc2c(c(C)nn2-c2ccccc2)c(C)c1Cl,6.2% (inactive)
19,COc1cc2[nH]c(=O)n(C3CCCCC3)c(=O)c2cc1OC,3.9% (inactive)
20,Cc1cc(NC(=O)c2cc3ncc(Br)cn3n2)no1,-40.8% (inactive)

row,Structure (SMILES),inhibition
1,CC(C)N1C(=O)/C(=C\c2nc3ccccc3c(=O)[nH]2)c2ccccc21,105% (active)
2,C=CCn1c2ccccc2c2nnc(SCCCn3c(=O)[nH]c4ccccc43)nc21,60.9% (active)
3,Cc1ccc(CSc2nn3c(=O)c(C)nnc3s2)cc1,-32.1% (inactive)
4,CCN(CC)S(=O)(=O)c1ccc(N/N=C(\C)c2ccncc2)c([N+](=O)[O-])c1,31% (inactive)
5,O=C(CCCCC(=O)NCCCc1ccccc1)NCCCc1ccccc1,-23.1% (inactive)
6,c1ccc(OCc2nc3c4c(ncn3n2)-c2ccccc2CC42CCCC2)cc1,19.6% (inactive)
7,CCCNC(=O)c1ccc(N2CCC3(CC2)CC(c2ccccc2)=NO3)c(NC(=O)c2cccc(OC)c2)c1,77.4% (active)
8,CCN(CCCNC(=O)c1c(C)cc(=O)oc1C)c1ccccc1,8.4% (inactive)
9,COc1ccc(NC(=O)CSc2nc3nc(-c4cccs4)cc(C(F)(F)F)c3c(=O)[nH]2)c(OC)c1,31.6% (inactive)
10,CC[n+]1c(/C=C/c2c[nH]c3ccccc23)ccc2cc(C)ccc21,79.9% (active)
11,COc1ccc2cc3c(N)nn(C(=O)Cc4ccc(Cl)cc4)c3nc2c1,14.9% (inactive)
12,O=C(CCNS(=O)(=O)c1ccccc1)N1CCOCC1,-19.5% (inactive)
13,Cc1cc(OC(=O)c2ccccc2)n(CCC#N)n1,6.7% (inactive)
14,COC(=O)c1c(NC(=O)CCl)sc(C(=O)N2CCOCC2)c1C,80.5% (active)
15,N#Cc1c(-c2ccccc2)nc(SCc2cccc(Cl)c2)[nH]c1=O,18.9% (inactive)
16,COc1cc(C)c(C)cc1S(=O)(=O)n1c(C)nc2ccccc21,-11.1% (inactive)
17,COCCCNC(=O)Cn1c(=O)n(Cc2ccc(F)cc2)c(=O)c2sccc21,-8.2% (inactive)
18,COc1ccccc1/C=C/C(C)=O,-47.2% (inactive)
19,Cc1ccc(CNC(=O)CCSCc2ccccc2C)cc1,-14.9% (inactive)
20,COc1ccccc1NC(=O)CN1CCN(CC(=O)Nc2ccccc2Cl)CC1,-18.4% (inactive)

row,Structure (SMILES),inhibition
1,Cc1ccc(/C=C2\SC(=S)N(c3cccnc3)C2=O)cc1,-15% (inactive)
2,CC(=O)N1N=C(c2ccc(Cl)cc2)CC1c1ccc([N+](=O)[O-])cc1 (centres undefined),-12.3% (inactive)
3,COc1ccc(C(=O)NCCCc2nc3ccccc3n2Cc2cc(C)ccc2C)cc1OC,-28.5% (inactive)
4,CCOC(=O)/C(=C\c1ccccc1)C(=O)c1cc(C(C)=O)c(Nc2ccccc2)s1,57.5% (inactive)
5,COc1ccccc1N1CCN(C(=O)c2sc3nc(C)nc(N4CCN(c5ccccn5)CC4)c3c2C)CC1,33.2% (inactive)
6,CN(c1ccc2nc3ccccc3c(=O)n2n1)C1CCCCC1,92.5% (active)
7,CC1(c2cccc([N+](=O)[O-])c2)CC(C)(C)N(C(=O)c2ccccc2)c2ccccc21 (centres undefined),82.6% (active)
8,N=C1SC(CC(=O)Nc2ccc([N+](=O)[O-])cc2)C(=O)N1c1ccccc1 (centres undefined),-6.5% (inactive)
9,Cc1ccc(C)c(NC(=O)CSc2nnc([C@@H]3CCCN3C(=O)OC(C)(C)C)o2)c1,9.1% (inactive)
10,O=C(Nc1ccccc1C(F)(F)F)N1CCCCCC1,-17.1% (inactive)
11,CCOC(=O)C1CCCN(C(=O)CNC(=O)c2nn(-c3ccc(OC)c(Cl)c3)c(=O)c3ccccc23)C1 (centres undefined),-5.1% (inactive)
12,COc1ccc(/C(O)=C/c2nc3ccccc3n(-c3ccccc3)c2=O)cc1,-72.6% (inactive)
13,CN1C=CC=C/C1=C1\SC(=S)N(N)C1=O,-40.2% (inactive)
14,CC1=CN2C(=N)/C(=C/c3ccc(C)o3)C(=O)N=C2S1,-39.8% (inactive)
15,CCOc1ccccc1N1CC(C(=O)N2CCc3ccccc32)CC1=O (centres undefined),17.6% (inactive)
16,CC(=O)c1ccccc1NC(=O)CCCNC(=O)c1ccc(Cl)cc1,17.3% (inactive)
17,Nc1nonc1C(=O)NCCNC(=O)c1cccc(Cl)c1,-28.8% (inactive)
18,Oc1ccc2oc3c(c2c1/C=N/n1cnnc1)CCCC3,59.5% (active)
19,CCc1ccc(C(=O)c2cncc(Br)c2)cc1,-3.9% (inactive)
